Drawing on publication PMC5700166, this text covers binding signal for 27 sequences.

Holding throughout (assay): protein-binding microarray (PBM); PBM: ~300 nM protein, 6 mM HEPES pH 7.8, 80 mM KCl, 0.5 mM EDTA, 0.5 mM EGTA, 6% glycerol, 35 ng/ul poly-dIdC, 1% milk, 1 h, room temperature; Ap Aiptasia and Nv Nematostella (sea anemones) / Co Capsaspora / Aq Amphimedon (sponge) / Dm Drosophila / Hu human; RHD is the Rel homology domain; high values mean tight binding
What all share (conditions): dsDNA, one strand shown

For one assay, the target named is T1, GST-Ap-NF-kB RHD (Exaiptasia pallida (Aiptasia), UniProt A0A913YAJ5 2-422).
T1 sequence: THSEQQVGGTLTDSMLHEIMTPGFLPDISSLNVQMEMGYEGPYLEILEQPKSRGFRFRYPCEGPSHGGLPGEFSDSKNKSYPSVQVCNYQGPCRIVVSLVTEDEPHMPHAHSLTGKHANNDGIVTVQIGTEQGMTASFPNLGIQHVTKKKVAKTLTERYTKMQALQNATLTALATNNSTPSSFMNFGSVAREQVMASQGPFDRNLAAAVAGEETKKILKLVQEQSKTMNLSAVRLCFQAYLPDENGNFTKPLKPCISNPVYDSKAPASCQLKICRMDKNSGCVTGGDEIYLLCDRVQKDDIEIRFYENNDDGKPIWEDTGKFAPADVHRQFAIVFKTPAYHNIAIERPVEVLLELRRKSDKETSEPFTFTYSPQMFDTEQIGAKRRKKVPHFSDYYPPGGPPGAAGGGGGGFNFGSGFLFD

The target of assay [1] is T2, GST-Nv-NF-kB (Cys allele) (Nematostella vectensis, UniProt E5G601 2-411).
T2 sequence: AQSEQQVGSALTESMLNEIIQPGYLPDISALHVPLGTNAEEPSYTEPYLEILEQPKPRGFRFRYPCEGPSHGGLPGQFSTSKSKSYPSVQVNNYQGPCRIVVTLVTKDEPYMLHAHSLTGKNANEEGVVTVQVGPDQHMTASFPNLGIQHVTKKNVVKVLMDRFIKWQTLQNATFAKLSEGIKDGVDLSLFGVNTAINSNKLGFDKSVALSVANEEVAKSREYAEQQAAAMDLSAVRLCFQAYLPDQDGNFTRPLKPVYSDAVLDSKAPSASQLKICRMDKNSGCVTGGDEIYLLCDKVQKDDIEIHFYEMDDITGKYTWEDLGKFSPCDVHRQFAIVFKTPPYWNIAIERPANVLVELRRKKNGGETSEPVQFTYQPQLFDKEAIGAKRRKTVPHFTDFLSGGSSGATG

The target in another assay is T3, GST-Co-NF-kB (Capsaspora owczarzaki, UniProt F1ARL5 200-546).
T3 sequence: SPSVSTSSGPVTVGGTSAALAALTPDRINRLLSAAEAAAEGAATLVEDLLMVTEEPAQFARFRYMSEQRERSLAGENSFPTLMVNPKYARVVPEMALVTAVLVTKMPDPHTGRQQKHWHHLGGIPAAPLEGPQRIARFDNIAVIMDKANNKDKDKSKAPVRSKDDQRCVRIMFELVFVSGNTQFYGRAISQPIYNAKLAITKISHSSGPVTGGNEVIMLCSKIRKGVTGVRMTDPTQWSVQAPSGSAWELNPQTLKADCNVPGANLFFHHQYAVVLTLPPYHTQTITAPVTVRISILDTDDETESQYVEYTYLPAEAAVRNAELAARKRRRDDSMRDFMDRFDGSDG

The next assay concerns the target T4, GST-Dm-Relish (Drosophila melanogaster, UniProt Q94527 99-473).
T4 sequence: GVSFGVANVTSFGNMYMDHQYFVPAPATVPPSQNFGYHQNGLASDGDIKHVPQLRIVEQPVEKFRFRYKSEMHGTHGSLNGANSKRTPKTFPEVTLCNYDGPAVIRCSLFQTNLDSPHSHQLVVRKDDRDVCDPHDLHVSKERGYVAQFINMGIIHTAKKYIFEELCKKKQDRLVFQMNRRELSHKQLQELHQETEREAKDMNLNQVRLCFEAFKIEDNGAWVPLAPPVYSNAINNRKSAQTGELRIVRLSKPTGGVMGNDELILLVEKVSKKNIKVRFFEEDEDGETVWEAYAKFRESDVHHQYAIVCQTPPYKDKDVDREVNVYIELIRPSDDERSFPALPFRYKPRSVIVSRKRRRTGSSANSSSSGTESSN

Another assay addresses T5, GST-Aq-NF-kB (Amphimedon queenslandica, UniProt A9Y5G7 2-389).
T5 sequence: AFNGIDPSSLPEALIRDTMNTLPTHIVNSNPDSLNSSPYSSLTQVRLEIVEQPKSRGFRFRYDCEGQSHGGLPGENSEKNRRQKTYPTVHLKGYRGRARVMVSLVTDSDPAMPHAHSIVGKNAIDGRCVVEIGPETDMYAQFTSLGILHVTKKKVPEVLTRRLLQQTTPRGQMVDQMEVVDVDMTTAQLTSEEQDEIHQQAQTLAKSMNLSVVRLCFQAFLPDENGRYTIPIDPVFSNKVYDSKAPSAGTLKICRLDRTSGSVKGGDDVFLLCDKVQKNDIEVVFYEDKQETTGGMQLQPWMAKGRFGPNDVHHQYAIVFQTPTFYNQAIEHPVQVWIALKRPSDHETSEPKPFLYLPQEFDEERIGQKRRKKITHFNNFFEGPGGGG

Consider “CCGATTAACATCAGGAATACCCCTGATGTTAATCGGGTCTTGATTCGCTTGACGCTGCTG”, for which the binding signal was found to be 6.59 z-score with GST-Ap-NF-kB RHD; 6.44 z-score in assay [1]; 4.14 z-score in the assay with GST-Co-NF-kB; 6.46 z-score in the assay with GST-Dm-Relish; 6.92 z-score in the assay with GST-Aq-NF-kB.
On the same counts, the results for “CCGATTAACATCAAACTCTCCCCTGATGTTAATCGGGTCTTGATTCGCTTGACGCTGCTG” are 5.13 z-score, 4.94 z-score, 6.22 z-score, 1.21 z-score and 4.74 z-score.
Consider “CCGATTAACATCAAACTTTCCCATGATGTTAATCGGGTCTTGATTCGCTTGACGCTGCTG”, for which the binding signal was 3.24 z-score with GST-Ap-NF-kB RHD; 4.83 z-score in assay [1]; 4.07 z-score with GST-Co-NF-kB; 1.39 z-score with GST-Dm-Relish; 5.27 z-score with GST-Aq-NF-kB.
On the same counts, the results for “CCGATTAACATCAACATCCCCCCTGATGTTAATCGGGTCTTGATTCGCTTGACGCTGCTG” are 5.64 z-score, 5.25 z-score, 5.48 z-score, 5.72 z-score and 5.23 z-score.
On the same counts, the results for “CCGATTAACATCAGGAGTACCCCTGATGTTAATCGGGTCTTGATTCGCTTGACGCTGCTG” are 3.01 z-score, 2.42 z-score, 2.96 z-score, 3.64 z-score and 4.07 z-score.
On the same counts, the results for “CCGATTAACATCACGGAGTCCCCTGATGTTAATCGGGTCTTGATTCGCTTGACGCTGCTG” are 6.33 z-score, 4.74 z-score, 2.46 z-score, 7.32 z-score and 4.65 z-score.
For the sequence “CCGATTAACATCACGAGATTCCCTGATGTTAATCGGGTCTTGATTCGCTTGACGCTGCTG”, the binding signal with GST-Ap-NF-kB RHD worked out at 3.03 z-score; in assay [1], 3.39 z-score; in the assay with GST-Co-NF-kB it was 2.52 z-score; with GST-Dm-Relish, 1.75 z-score; with GST-Aq-NF-kB, 3.38 z-score.
On the same counts, the results for “CCGATTAACATCAGGGGAGAAAATGATGTTAATCGGGTCTTGATTCGCTTGACGCTGCTG” are 4.25 z-score, 5.5 z-score, 8.56 z-score, 2.26 z-score and 3.89 z-score.
Take “CCGATTAACATCAGGGGGAAGCATGATGTTAATCGGGTCTTGATTCGCTTGACGCTGCTG”: the binding signal with GST-Ap-NF-kB RHD was 4.43 z-score; in assay [1], 5.1 z-score; with GST-Co-NF-kB, 7.73 z-score; with GST-Dm-Relish, 3.21 z-score; in the assay with GST-Aq-NF-kB, 4.01 z-score.
Take “CCGATTAACATCAGATACCCCCCTGATGTTAATCGGGTCTTGATTCGCTTGACGCTGCTG”: the binding signal amounted to 6.55 z-score in the assay with GST-Ap-NF-kB RHD; 4.3 z-score in assay [1]; 4.8 z-score with GST-Co-NF-kB; 3.94 z-score in the assay with GST-Dm-Relish; 4.46 z-score with GST-Aq-NF-kB.
On to “CCGATTAACATCAGGGAATATAATGATGTTAATCGGGTCTTGATTCGCTTGACGCTGCTG”, for which the binding signal amounted to 3.2 z-score with GST-Ap-NF-kB RHD; 3.59 z-score in assay [1]; 3.13 z-score with GST-Co-NF-kB; 1.66 z-score with GST-Dm-Relish; 3.14 z-score in the assay with GST-Aq-NF-kB.
On to “CCGATTAACATCAAGGAAACCCCTGATGTTAATCGGGTCTTGATTCGCTTGACGCTGCTG”, for which the binding signal with GST-Ap-NF-kB RHD was found to be 6.7 z-score; in assay [1] it was 4.95 z-score; with GST-Co-NF-kB, 2.91 z-score; with GST-Dm-Relish, 7.36 z-score; with GST-Aq-NF-kB, 6.19 z-score.
On the same counts, the results for “CCGATTAACATCAAAAAGGGAAATGATGTTAATCGGGTCTTGATTCGCTTGACGCTGCTG” are 2.59 z-score, 5.91 z-score, 1.33 z-score, 1.31 z-score and 4.54 z-score.
Consider “CCGATTAACATCACGCAACCCCCTGATGTTAATCGGGTCTTGATTCGCTTGACGCTGCTG”, for which the binding signal with GST-Ap-NF-kB RHD stood at 5.37 z-score; in assay [1], 3.7 z-score; with GST-Co-NF-kB, 2 z-score; in the assay with GST-Dm-Relish, 5.08 z-score; with GST-Aq-NF-kB it was 3.89 z-score.
As for “CCGATTAACATCAGGGGTTACACTGATGTTAATCGGGTCTTGATTCGCTTGACGCTGCTG”, the binding signal with GST-Ap-NF-kB RHD was 2.67 z-score; in assay [1], 1.04 z-score; with GST-Co-NF-kB it was 2.66 z-score; in the assay with GST-Dm-Relish it was 2 z-score; with GST-Aq-NF-kB it was 2.36 z-score.
On the same counts, the results for “CCGATTAACATCAGGGATTTTCATGATGTTAATCGGGTCTTGATTCGCTTGACGCTGCTG” are 5.23 z-score, 4.83 z-score, 1.61 z-score, 6.05 z-score and 5.16 z-score.
On the same counts, the results for “CCGATTAACATCACGTGTTTCCCTGATGTTAATCGGGTCTTGATTCGCTTGACGCTGCTG” are 2.62 z-score, 2.76 z-score, 3 z-score, 3.51 z-score and 3.35 z-score.
On the same counts, the results for “CCGATTAACATCAATCTACCCCCTGATGTTAATCGGGTCTTGATTCGCTTGACGCTGCTG” are 4.86 z-score, 3.1 z-score, 7.41 z-score, 2.3 z-score and 3.68 z-score.
For the sequence “CCGATTAACATCAGGGAAAACGATGATGTTAATCGGGTCTTGATTCGCTTGACGCTGCTG”, the binding signal with GST-Ap-NF-kB RHD is 2.75 z-score; in assay [1], 3.95 z-score; with GST-Co-NF-kB, 3.39 z-score; with GST-Dm-Relish it was 1.18 z-score; with GST-Aq-NF-kB it was 2.74 z-score.
On the same counts, the results for “CCGATTAACATCAAGGGGGGGGCTGATGTTAATCGGGTCTTGATTCGCTTGACGCTGCTG” are 5.13 z-score, 3.96 z-score, 4.65 z-score, 5.21 z-score and 4.89 z-score.
On the same counts, the results for “CCGATTAACATCAGGGAAATAAATGATGTTAATCGGGTCTTGATTCGCTTGACGCTGCTG” are 2.39 z-score, 4.44 z-score, 4.38 z-score, 2.1 z-score and 4.44 z-score.
On the same counts, the results for “CCGATTAACATCACATGTTCCCCTGATGTTAATCGGGTCTTGATTCGCTTGACGCTGCTG” are 4.94 z-score, 5.26 z-score, 6.79 z-score, 3.04 z-score and 4.62 z-score.
Regarding “CCGATTAACATCAAACAAACCCCTGATGTTAATCGGGTCTTGATTCGCTTGACGCTGCTG”, the binding signal in the assay with GST-Ap-NF-kB RHD was 4.35 z-score; in assay [1], 3.42 z-score; with GST-Co-NF-kB it was 1.74 z-score; in the assay with GST-Dm-Relish it was 3.06 z-score; with GST-Aq-NF-kB, 3.95 z-score.
In the case of “CCGATTAACATCAAGTACCCCCATGATGTTAATCGGGTCTTGATTCGCTTGACGCTGCTG”, the binding signal in the assay with GST-Ap-NF-kB RHD was determined as 4.72 z-score; in assay [1], 2.7 z-score; with GST-Co-NF-kB, 4.36 z-score; in the assay with GST-Dm-Relish, 2.25 z-score; with GST-Aq-NF-kB, 2.6 z-score.
“CCGATTAACATCAAATTCCCAGTTGATGTTAATCGGGTCTTGATTCGCTTGACGCTGCTG”: the binding signal was 1.52 z-score with GST-Ap-NF-kB RHD; 3.74 z-score in assay [1]; 2.97 z-score in the assay with GST-Co-NF-kB; 4.29 z-score with GST-Dm-Relish; 2.37 z-score with GST-Aq-NF-kB.
On the same counts, the results for “CCGATTAACATCAGGGAATGTACTGATGTTAATCGGGTCTTGATTCGCTTGACGCTGCTG” are 2.21 z-score, 3.28 z-score, 2.29 z-score, 7.08 z-score and 4.86 z-score.
On the same counts, the results for “CCGATTAACATCAGGGGTTTACCTGATGTTAATCGGGTCTTGATTCGCTTGACGCTGCTG” are 5.65 z-score, 5.44 z-score, 1.56 z-score, 9.7 z-score and 6.9 z-score.
